Laboratory results as given in paper PMC9911399, “Two distinct binding modes provide the RNA-binding protein RbFox with extraordinary sequence specificity”.
Positions count from the first letter of the chain named. The full ranking holds about 16,000 sequences; the median of “ka relative to ugcaugu” is about 0.096, and the highest 2% start at about 0.35. The sample as a whole holds a higher share of the highest values than the screen did.

T1: RBFOX1 RRM RbFoxmut (Fox-RRM*) (Homo sapiens, UniProt Q9NWB1 109-208, R118D;E147R;N151S;E152T)
T1 sequence: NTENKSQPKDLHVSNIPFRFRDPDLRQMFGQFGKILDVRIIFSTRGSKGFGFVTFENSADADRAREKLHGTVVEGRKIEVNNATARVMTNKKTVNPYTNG

B1: CCCAAUU (DNA:RNA)
RNA: GGGAGACCGGAAUUCAGAUUGUCCCCCAAUUUUAAAUCCCGUCGUAGCCACCA
DNA 1: CAATCTGAATTCCGGTCTCCC
DNA 2: TGGTGGCTACGACGGGATT
B2: GUAUUUG (DNA:RNA)
RNA: B1 RNA with C25G, C26U, C27A, A28U, A29U, U31G
DNA 1: CAATCTGAATTCCGGTCTCCC
DNA 2: TGGTGGCTACGACGGGATT
B3: CCUUCAG (DNA:RNA)
RNA: B1 RNA with C27U, A28U, A29C, U30A, U31G
DNA 1: CAATCTGAATTCCGGTCTCCC
DNA 2: TGGTGGCTACGACGGGATT
B4: UGUCGGU (DNA:RNA)
RNA: B1 RNA with C25U, C26G, C27U, A28C, A29G, U30G
DNA 1: CAATCTGAATTCCGGTCTCCC
DNA 2: TGGTGGCTACGACGGGATT
B5: ACGAACU (DNA:RNA)
RNA: B1 RNA with C25A, C27G, U30C
DNA 1: CAATCTGAATTCCGGTCTCCC
DNA 2: TGGTGGCTACGACGGGATT
B6: UCCUGGC (DNA:RNA)
RNA: B1 RNA with C25U, A28U, A29G, U30G, U31C
DNA 1: CAATCTGAATTCCGGTCTCCC
DNA 2: TGGTGGCTACGACGGGATT
B7: UGGCUUG (DNA:RNA)
RNA: B1 RNA with C25U, C26G, C27G, A28C, A29U, U31G
DNA 1: CAATCTGAATTCCGGTCTCCC
DNA 2: TGGTGGCTACGACGGGATT
B8: AGUGCCU (DNA:RNA)
RNA: B1 RNA with C25A, C26G, C27U, A28G, A29C, U30C
DNA 1: CAATCTGAATTCCGGTCTCCC
DNA 2: TGGTGGCTACGACGGGATT
B9: UGCUGGC (DNA:RNA)
RNA: B1 RNA with C25U, C26G, A28U, A29G, U30G, U31C
DNA 1: CAATCTGAATTCCGGTCTCCC
DNA 2: TGGTGGCTACGACGGGATT
B10: GUGUGCC (DNA:RNA)
RNA: GGGAGACCGGAAUUCAGAUUGUCCGUGUGCCUUAAAUCCCGUCGUAGCCACCA
DNA 1: CAATCTGAATTCCGGTCTCCC
DNA 2: TGGTGGCTACGACGGGATT
B11: ACUUGCG (DNA:RNA)
RNA: B10 RNA with G25A, U26C, G27U, C31G
DNA 1: CAATCTGAATTCCGGTCTCCC
DNA 2: TGGTGGCTACGACGGGATT
B12: UUGUGCC (DNA:RNA)
RNA: B10 RNA with G25U
DNA 1: CAATCTGAATTCCGGTCTCCC
DNA 2: TGGTGGCTACGACGGGATT
B13: ACUUGCC (DNA:RNA)
RNA: B10 RNA with G25A, U26C, G27U
DNA 1: CAATCTGAATTCCGGTCTCCC
DNA 2: TGGTGGCTACGACGGGATT
B14: CCGUGCC (DNA:RNA)
RNA: B10 RNA with G25C, U26C
DNA 1: CAATCTGAATTCCGGTCTCCC
DNA 2: TGGTGGCTACGACGGGATT
B15: UUGCCAC (DNA:RNA)
RNA: B10 RNA with G25U, U28C, G29C, C30A
DNA 1: CAATCTGAATTCCGGTCTCCC
DNA 2: TGGTGGCTACGACGGGATT
B16: CAGUGCC (DNA:RNA)
RNA: B10 RNA with G25C, U26A
DNA 1: CAATCTGAATTCCGGTCTCCC
DNA 2: TGGTGGCTACGACGGGATT
B17: CAGUGCG (DNA:RNA)
RNA: B10 RNA with G25C, U26A, C31G
DNA 1: CAATCTGAATTCCGGTCTCCC
DNA 2: TGGTGGCTACGACGGGATT
B18: CCUUAUC (DNA:RNA)
RNA: B1 RNA with C27U, A28U, U31C
DNA 1: CAATCTGAATTCCGGTCTCCC
DNA 2: TGGTGGCTACGACGGGATT
B19: AAAUGUC (DNA:RNA)
RNA: B10 RNA with G25A, U26A, G27A, C30U
DNA 1: CAATCTGAATTCCGGTCTCCC
DNA 2: TGGTGGCTACGACGGGATT
B20: CUAUAGG (DNA:RNA)
RNA: B1 RNA with C26U, C27A, A28U, U30G, U31G
DNA 1: CAATCTGAATTCCGGTCTCCC
DNA 2: TGGTGGCTACGACGGGATT

Each binder was assayed against T1, RBFOX1 RRM RbFoxmut (Fox-RRM*) (assay: EMSA; HiTS-Eq, 1 nM pool, 10 min; buffer printed only for the single-RNA assays: 10 mM Tris pH 7.5, 150 mM NaCl, 3.4 mM EDTA, 0.001% NP-40, 30 C). Settings: tags: His6 N-terminal (pET28a); label: 5' 32P.
Summary of the method: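 Purified RbFox RRM, wild type or mutant, was incubated for 10 min in 50 µL with 1 nM of a 5′-radiolabelled RNA pool carrying 7 randomized nucleotides, whose flanks were annealed to DNA oligonucleotides, over a series of increasing protein concentrations. Unbound RNA was resolved on 8% native PAGE, cut out, reverse-transcribed, barcoded by PCR and sequenced on an Illumina HiSeq 2500. Relative association constants were derived from changes in read counts for each RNA species versus the control reaction and normalised to the cognate motif.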
With B1 the binding signal was 0.0634 KA relative to UGCAUGU.
With B2 the binding signal was 0.17 KA relative to UGCAUGU.
In the case of B3, the binding signal is reported as 0.114 KA relative to UGCAUGU.
B4 was tested, and the binding signal was 0.112 KA relative to UGCAUGU.
In the case of B5, the binding signal is reported as 0.0682 KA relative to UGCAUGU.
In the case of B6, the binding signal is reported as 0.128 KA relative to UGCAUGU.
In the case of B7, the binding signal is reported as 0.92 KA relative to UGCAUGU.
With B8 the binding signal was 0.0968 KA relative to UGCAUGU.
B9 was tested, and the binding signal was 0.119 KA relative to UGCAUGU.
In the case of B10, the binding signal is reported as 0.22 KA relative to UGCAUGU.
In the case of B11, the binding signal is reported as 0.156 KA relative to UGCAUGU.
For B12, the binding signal was 0.46 KA relative to UGCAUGU.
With B13 the binding signal was 0.372 KA relative to UGCAUGU.
In the case of B14, the binding signal is reported as 0.264 KA relative to UGCAUGU.
In the case of B15, the binding signal is reported as 0.0642 KA relative to UGCAUGU.
In the case of B16, the binding signal is reported as 0.402 KA relative to UGCAUGU.
B17 was tested, and the binding signal was 0.148 KA relative to UGCAUGU.
For B18, the binding signal was 0.0522 KA relative to UGCAUGU.
In the case of B19, the binding signal is reported as 0.145 KA relative to UGCAUGU.
In the case of B20, the binding signal is reported as 0.0751 KA relative to UGCAUGU.
